PubChem BioAssay AID1159580 (chemical genetic matrix, 2015)
The campaign covered roughly 5,500 compounds. About 2,000 (36%) were called active. Inconclusive results (about 18%) are left out. No stated cut-off is given here; in the data, active means normalized growth mostly below about 0.91 (no sharp cut-off); inconclusive means no clear call, values can overlap the other calls; inactive means mostly above about 0.92. The list shows a part of the results.

Test: chemical genetic growth profiling, strain panel (AID 1159580);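 further: tested at 20 µM; growth read once vehicle control cultures reached saturation at 30 °C; 1 = growth at the plate median or of vehicle wells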
Conditions: growth OD
[1] = S. cerevisiae deletion strains, locus YCL061C, strain MRC1, stronger effect = lower value

Measured: normalized growth

Cc1c(Cl)cccc1SCC(=O)O
active: S. cerevisiae deletion strains, locus YMR219W, strain ESC1, stronger effect = lower value 0.945
inactive: S. cerevisiae deletion strains, locus YAL013W, strain DEP1, stronger effect = lower value 0.944 | S. cerevisiae deletion strains, locus YBR229C, strain ROT2, stronger effect = lower value 0.958 | [1] 0.989 | S. cerevisiae deletion strains, locus YDL101C, strain DUN1, stronger effect = lower value 0.973 | S. cerevisiae deletion strains, locus YDL134C, strain PPH21, stronger effect = lower value 1.01 | S. cerevisiae deletion strains, locus YDR150W, strain NUM1, stronger effect = lower value 0.926 | S. cerevisiae deletion strains, locus YEL061C, strain CIN8, stronger effect = lower value 0.977 | S. cerevisiae deletion strains, locus YGR078C, strain PAC10, stronger effect = lower value 0.964 | S. cerevisiae deletion strains, locus YHR030C, strain SLT2, stronger effect = lower value 1.06 | S. cerevisiae deletion strains, locus YHR087W, strain rtc3, stronger effect = lower value 0.984 | S. cerevisiae deletion strains, locus YJR043C, strain POL32, stronger effect = lower value 0.973 | S. cerevisiae deletion strains, locus YJR075W, strain HOC1, stronger effect = lower value 0.937 | S. cerevisiae deletion strains, locus YKL190W, strain CNB1, stronger effect = lower value 1.01 | S. cerevisiae deletion strains, locus YLR039C, strain RIC1, stronger effect = lower value 1 | S. cerevisiae deletion strains, locus YLR058C, strain SHM2 (second series), stronger effect = lower value 0.967 | S. cerevisiae deletion strains, locus YLR085C, strain ARP6, stronger effect = lower value 1.03 | S. cerevisiae deletion strains, locus YLR262C, strain YPT6, stronger effect = lower value 0.995 | S. cerevisiae deletion strains, locus YML094W, strain GIM5, stronger effect = lower value 0.997 | S. cerevisiae deletion strains, locus YMR263W, strain SAP30, stronger effect = lower value 0.941 | S. cerevisiae deletion strains, locus YNL153C, strain GIM3, stronger effect = lower value 0.942 | S. cerevisiae deletion strains, locus YNL298W, strain CLA4 (second series), stronger effect = lower value 1.02 | S. cerevisiae deletion strains, locus YNL322C, strain KRE1, stronger effect = lower value 0.944 | S. cerevisiae deletion strains, locus YNR030W, strain Alg12, stronger effect = lower value 1 | S. cerevisiae deletion strains, locus YPL055C, strain LGE1, stronger effect = lower value 0.837 | S. cerevisiae deletion strains, locus YPL241C, strain CIN2, stronger effect = lower value 1 | S. cerevisiae deletion strains, locus YPR135W, strain CTF4, stronger effect = lower value 1.06 | S. cerevisiae strains, strain wild type, stronger effect = lower value 1.01

Cc1cccc(Nc2cc(Cl)nc(SCC(=O)O)n2)c1C
inactive: S. cerevisiae deletion strains, locus YAL021C, strain ccr4, stronger effect = lower value 0.932 | S. cerevisiae deletion strains, locus YAL026C, strain drs2, stronger effect = lower value 1.01 | S. cerevisiae deletion strains, locus YAL030W, strain snc1, stronger effect = lower value 1 | S. cerevisiae deletion strains, locus YBL061C, strain skt5, stronger effect = lower value 0.999 | S. cerevisiae deletion strains, locus YBR009C, strain hhf1, stronger effect = lower value 1.06 | S. cerevisiae deletion strains, locus YBR023C, strain chs3, stronger effect = lower value 1 | S. cerevisiae deletion strains, locus YBR171W, strain sec66, stronger effect = lower value 0.988 | S. cerevisiae deletion strains, locus YBR231C, strain swc5, stronger effect = lower value 1.01 | S. cerevisiae deletion strains, locus YBR279W, strain paf1, stronger effect = lower value 1.01 | S. cerevisiae deletion strains, locus YCL011C, strain gbp2, stronger effect = lower value 0.987 | S. cerevisiae deletion strains, locus YCL016C, strain dcc1, stronger effect = lower value 1.01 | [1] 0.984 | S. cerevisiae deletion strains, locus YCL069W, strain vba3, stronger effect = lower value 0.99 | S. cerevisiae deletion strains, locus YCR088W, strain abp1, stronger effect = lower value 0.988 | S. cerevisiae deletion strains, locus YDL005C, strain med2, stronger effect = lower value 0.99 | S. cerevisiae deletion strains, locus YDL040C, strain nat1, stronger effect = lower value 0.996 | S. cerevisiae deletion strains, locus YDR001C, strain nth1, stronger effect = lower value 0.984 | S. cerevisiae deletion strains, locus YDR069C, strain doa4, stronger effect = lower value 0.998 | S. cerevisiae deletion strains, locus YDR137W, strain rgp1, stronger effect = lower value 0.934 | S. cerevisiae deletion strains, locus YDR159W, strain sac3, stronger effect = lower value 1.03 | S. cerevisiae deletion strains, locus YDR195W, strain ref2 0.987 | S. cerevisiae deletion strains, locus YDR297W, strain sur2, stronger effect = lower value 0.991 | S. cerevisiae deletion strains, locus YDR334W, strain swr1, stronger effect = lower value 0.969 | S. cerevisiae deletion strains, locus YDR335W, strain msn5, stronger effect = lower value 0.996 | S. cerevisiae deletion strains, locus YDR392W, strain spt3, stronger effect = lower value 0.965 | S. cerevisiae deletion strains, locus YEL003W, strain gim4, stronger effect = lower value 0.999 | S. cerevisiae deletion strains, locus YEL037C, strain rad23, stronger effect = lower value 0.999 | S. cerevisiae deletion strains, locus YEL061C, strain CIN8 (second series), stronger effect = lower value 0.991 | S. cerevisiae deletion strains, locus YER015W, strain faa2, stronger effect = lower value 1.02 | S. cerevisiae deletion strains, locus YER016W, strain bim1, stronger effect = lower value 1.01 | S. cerevisiae deletion strains, locus YER111C, strain swi4, stronger effect = lower value 1.01 | S. cerevisiae deletion strains, locus YER155C, strain BEM2 (second series), stronger effect = lower value 1.04 | S. cerevisiae deletion strains, locus YFR010W, strain ubp6, stronger effect = lower value 1 | S. cerevisiae deletion strains, locus YGL167C, strain pmr1, stronger effect = lower value 0.997 | S. cerevisiae deletion strains, locus YGL173C, strain kem1, stronger effect = lower value 1 | S. cerevisiae deletion strains, locus YGL227W, strain vid30, stronger effect = lower value 1 | S. cerevisiae deletion strains, locus YGL240W, strain doc1, stronger effect = lower value 1.03 | S. cerevisiae deletion strains, locus YGL253W, strain hxk2, stronger effect = lower value 1.01 | S. cerevisiae deletion strains, locus YHR013C, strain ard1, stronger effect = lower value 0.977 | S. cerevisiae deletion strains, locus YHR027C, strain rpn1, stronger effect = lower value 0.987 | S. cerevisiae deletion strains, locus YHR142W, strain chs7, stronger effect = lower value 0.936 | S. cerevisiae deletion strains, locus YJL092W, strain hpr5, stronger effect = lower value 0.983 | S. cerevisiae deletion strains, locus YJL095W, strain BCK1 (second series), stronger effect = lower value 0.987 | S. cerevisiae deletion strains, locus YJL115W, strain asf1, stronger effect = lower value 0.98 | S. cerevisiae deletion strains, locus YJL129C, strain trk1, stronger effect = lower value 0.986 | S. cerevisiae deletion strains, locus YJL154C, strain vps35, stronger effect = lower value 0.992 | S. cerevisiae deletion strains, locus YJL164C, strain tpk1, stronger effect = lower value 0.978 | S. cerevisiae deletion strains, locus YJL166W, strain qcr8, stronger effect = lower value 1.01 | S. cerevisiae deletion strains, locus YJL187C, strain SWE1, stronger effect = lower value 0.996 | S. cerevisiae deletion strains, locus YKL160W, strain elf1, stronger effect = lower value 0.955 | S. cerevisiae deletion strains, locus YKR026C, strain gcn3, stronger effect = lower value 0.988 | S. cerevisiae deletion strains, locus YKR091W, strain srl3, stronger effect = lower value 0.989 | S. cerevisiae deletion strains, locus YLL001W, strain dnm1, stronger effect = lower value 1 | S. cerevisiae deletion strains, locus YLL026W, stronger effect = lower value 0.992 | S. cerevisiae deletion strains, locus YLL041C, strain sdh2, stronger effect = lower value 0.99 | S. cerevisiae deletion strains, locus YLR027C, strain aat2, stronger effect = lower value 0.993 | S. cerevisiae deletion strains, locus YLR221C, strain rsa3, stronger effect = lower value 0.997 | S. cerevisiae deletion strains, locus YLR258W, strain gsy2, stronger effect = lower value 1.01 | S. cerevisiae deletion strains, locus YLR262C, strain YPT6 (second series), stronger effect = lower value 0.962 | S. cerevisiae deletion strains, locus YLR320W, strain mms22, stronger effect = lower value 0.989 | S. cerevisiae deletion strains, locus YLR342W, strain FKS1, stronger effect = lower value 1 | S. cerevisiae deletion strains, locus YLR357W, strain rsc2, stronger effect = lower value 1.02 | S. cerevisiae deletion strains, locus YLR370C, strain arc18, stronger effect = lower value 0.992 | S. cerevisiae deletion strains, locus YLR384C, strain iki3, stronger effect = lower value 0.998 | S. cerevisiae deletion strains, locus YML120C, strain ndi1, stronger effect = lower value 0.986 | S. cerevisiae deletion strains, locus YMR058W, strain fet3, stronger effect = lower value 0.983 | S. cerevisiae deletion strains, locus YMR125W, strain sto1, stronger effect = lower value 0.988 | S. cerevisiae deletion strains, locus YMR129W, stronger effect = lower value 0.973 | S. cerevisiae deletion strains, locus YMR205C, strain PFK2, stronger effect = lower value 1.05 | S. cerevisiae deletion strains, locus YMR231W, strain pep5, stronger effect = lower value 0.992 | S. cerevisiae deletion strains, locus YNL071W, strain lat1, stronger effect = lower value 0.985 | S. cerevisiae deletion strains, locus YNL209W, strain ssb2, stronger effect = lower value 0.993 | S. cerevisiae deletion strains, locus YNL248C, strain rpa49, stronger effect = lower value 0.933 | S. cerevisiae deletion strains, locus YNL322C, strain KRE1 (second series), stronger effect = lower value 0.996 | S. cerevisiae deletion strains, locus YNR049C, strain mso1, stronger effect = lower value 0.988 | S. cerevisiae deletion strains, locus YOR001W, strain rrp6, stronger effect = lower value 0.974 | S. cerevisiae deletion strains, locus YOR070C, strain gyp1, stronger effect = lower value 1 | S. cerevisiae deletion strains, locus YOR080W, strain dia2, stronger effect = lower value 1.02 | S. cerevisiae deletion strains, locus YOR083W, strain WHI5, stronger effect = lower value 0.942 | S. cerevisiae deletion strains, locus YOR106W, strain vam3, stronger effect = lower value 0.946 | S. cerevisiae deletion strains, locus YOR265W, strain rbl2, stronger effect = lower value 0.992 | S. cerevisiae deletion strains, locus YOR270C, strain vph1, stronger effect = lower value 0.972 | S. cerevisiae deletion strains, locus YOR290C, strain snf2, stronger effect = lower value 0.976 | S. cerevisiae deletion strains, locus YPL051W, strain arl3, stronger effect = lower value 0.974 | S. cerevisiae deletion strains, locus YPL078C, strain atp4, stronger effect = lower value 0.925 | S. cerevisiae deletion strains, locus YPL106C, strain sse1, stronger effect = lower value 1.01 | S. cerevisiae deletion strains, locus YPL240C, strain hsp82, stronger effect = lower value 0.978
